The values that follow come from PubChem BioAssay (EPA / NIEHS).

Molecules are shown by their SMILES. Results filed as inconclusive are left out. Calls of active or inactive are those of the source. The calls were made as follows, unless noted: active = hit-call score of the fitted dose curve at least 0.9, where 1 is the maximum; inconclusive = response in the unintended direction; inactive = score below 0.9.

The nature of assay [1]: TOX21_p53_BLA_p2_viability: Viability Assessment in the Tox21 HCT-116 p53 Agonism Beta-lactamase Assay, Phase 2 (AID 2283591).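 Also: compound exposure lasted 16 h at 37 °C; actives lower the ATP signal meaning cytotoxicity.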 In outline: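 HCT-116 p53-bla cells (4000/well) rested 5 h at 37C, then received compounds in DMSO (217-fold dilution) for 16 h at 37C, 5% CO2. After the CCF4 read, CellTiter-Glo was added; ATP luminescence was read after 30 min at room temperature.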

Assay [2] is described as follows: TOX21_p53_BLA_p3_viability: Viability Assessment in the Tox21 HCT-116 p53 Agonism Beta-lactamase Assay, Phase 3 (AID 2283593).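 Also: cells exposed to compound for 16 h before reading.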 The gist of the method: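 HCT-116 cells (4000/well) rested 5 h at 37C, then got DMSO compounds by pin tool (217-fold dilution) for 16 h at 37C, 5% CO2. After the bla read, CellTiter-Glo was added and luminescence read at 30 min, room temperature.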

The target in assay [3] is Cellular tumor antigen p53 (Homo sapiens) (UniProt P04637). The assay can be described thus: TOX21_p53_BLA_p3_ratio: Tox21 HCT-116 p53 Agonism Beta-lactamase Assay, Ratio, Phase 3 (AID 2283596). In outline: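 HCT116 p53-bla cells (4000/well) given compound in DMSO (217-fold dilution) after 5 h, incubated 16 h at 37C. CCF4-AM substrate 2 h at room temperature; 460/530 nm emission ratio, gain fitted against DMSO.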

Assay [4] can be described thus: TOX21_p53_BLA_p4_viability: Viability Assessment in the Tox21 HCT-116 p53 Agonism Beta-lactamase Assay, Phase 4 (AID 2283597).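 Also: hits lower the luminescence signal meaning cytotoxicity.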 In outline: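 Cells plated, 5 h pre-incubation; DMSO compounds pinned (217-fold dilution); 16 h, 37C/5% CO2; CCF4-AM 2 h RT; CellTiter-Glo 30 min RT; luminescence read.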
Assay [5] can be described thus: TOX21_p53_BLA_p5_viability: Viability Assessment in the Tox21 HCT-116 p53 Agonism Beta-lactamase Assay, Phase 5 (AID 2283600). In outline: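 4000 cells/well; 5 h pre-incubation; DMSO compounds pin-transferred, 217-fold dilution; 16 h, 37C/5% CO2; CCF4-AM 2 h RT; CellTiter-Glo 30 min RT; luminescence.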
In assay [6] the target is Cellular tumor antigen p53 (Homo sapiens) (UniProt P04637). The assay can be described thus: TOX21_p53_BLA_p5_ratio: Tox21 HCT-116 p53 Agonism Beta-lactamase Assay, Ratio, Phase 5 (AID 2283599). In outline: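 HCT-116 cells carrying a p53-inducible beta-lactamase reporter were seeded at 4000 cells/well and dosed after 5 h with compound in DMSO (217-fold dilution). After 16 h at 37C, CCF4-AM substrate was added for 2 h, and the 460/530 nm emission ratio was scored as gain-of-signal versus DMSO.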

The target is the same in assay [7]. The assay can be described thus: TOX21_p53_BLA_p4_ratio: Tox21 HCT-116 p53 Agonism Beta-lactamase Assay, Ratio, Phase 4 (AID 2283601). In outline: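 HCT116 cells carrying an inducible beta-lactamase reporter were plated at 4000 cells/well, rested 5 h, then exposed to compounds in DMSO (217-fold dilution) for 16 h at 37C. CCF4-AM substrate was loaded 2 h at room temperature; 460/530 nm emission ratio scored gain-of-signal versus DMSO.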

A short description of assay [8]: CEETOX_H295R_MTT_cell_viability: Viability Assessment in the CeeTox HT-H295R MTT Assay (AID 2283718; active = hit-call score of the fitted dose curve at least 0.9, where 1 is the maximum; inactive = score below 0.9). The gist of the method: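 H295R cells prestimulated 48 h with 10 uM forskolin, then exposed 48 h to test chemical (0.1% DMSO final). Viability by MTT (0.5 mg/ml, 4 h, 37 C), absorbance 570/650 nm; percent change versus DMSO, bidirectional fit.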
Assay [9] can be described thus: CEETOX_H295R_11DCORT_noMTC: CeeTox H295R High-throughput Steroidogenesis Assay for 11-Deoxycortisol (11DCORT), maximum tolerated concentration (MTC) filtered results only (AID 2283911; active = hit-call score of the fitted dose curve at least 0.9, where 1 is the maximum; inactive = score below 0.9). The note with it: actives raise or lower the signal. The gist of the method: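 Steroidogenesis was stimulated in H295R cells with 10 uM forskolin for 48 h before a 48 h chemical exposure. Secreted 11-deoxycortisol was measured by tandem mass spectrometry and fitted bidirectionally against DMSO controls.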

The nature of assay [10]: CEETOX_H295R_OHPREG_noMTC: CeeTox H295R High-throughput Steroidogenesis Assay for OH-Pregnenolone (OHPREG), maximum tolerated concentration (MTC) filtered results only (AID 2283912; active = hit-call score of the fitted dose curve at least 0.9, where 1 is the maximum; inactive = score below 0.9). To be noted: actives raise or lower the signal. In outline: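 H295R human adrenal cells, forskolin-prestimulated (10 uM, 48 h), then exposed to test chemical in 0.1% DMSO for 48 h. 17alpha-hydroxypregnenolone in medium measured by HPLC-MS/MS after MTBE extraction; bidirectional fit versus DMSO, concentrations not MTC-filtered.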

A short description of assay [11]: CEETOX_H295R_OHPROG_noMTC: CeeTox H295R High-throughput Steroidogenesis Assay for OH-Progesterone (OHPROG), maximum tolerated concentration (MTC) filtered results only (AID 2283914; active = hit-call score of the fitted dose curve at least 0.9, where 1 is the maximum; inactive = score below 0.9). To be noted: actives raise or lower the signal. In outline:
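H295R human adrenal cells prestimulated 48 h with 10 uM forskolin, then exposed 48 h to test chemical (0.1% DMSO final). Medium 17alpha-hydroxyprogesterone extracted with MTBE, quantified by HPLC-MS/MS; bidirectional fit versus DMSO, concentrations not MTC-filtered.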

A short description of assay [12]: CEETOX_H295R_CORTISOL_noMTC: CeeTox H295R High-throughput Steroidogenesis Assay for Cortisol, maximum tolerated concentration (MTC) filtered results only (AID 2283916; active = hit-call score of the fitted dose curve at least 0.9, where 1 is the maximum; inactive = score below 0.9). To be noted: actives raise or lower the signal. In outline: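 H295R adrenal cells were pre-stimulated 48 h with 10 uM forskolin, then exposed 48 h to test chemical in 0.1% DMSO. Medium cortisol was measured by MTBE extraction and HPLC-MS/MS; bidirectional fit versus DMSO, concentrations not MTC-filtered.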

Assay [13] is described as follows: CEETOX_H295R_CORTIC_noMTC: CeeTox H295R High-throughput Steroidogenesis Assay for Corticosterone (CORTIC), maximum tolerated concentration (MTC) filtered results only (AID 2283917; active = hit-call score of the fitted dose curve at least 0.9, where 1 is the maximum; inactive = score below 0.9). The note with it: actives raise or lower the signal. The gist of the method:
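H295R, 10 uM forskolin prestim 48 h → test chem (0.1% DMSO final) 48 h → media MTBE extraction → HPLC-MS/MS corticosterone. Bidirectional fit vs DMSO baseline; no MTT-based MTC filtering.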

Assay [14] can be described thus: CEETOX_H295R_DOC_noMTC: CeeTox H295R High-throughput Steroidogenesis Assay for DOC, maximum tolerated concentration (MTC) filtered results only (AID 2283918; active = hit-call score of the fitted dose curve at least 0.9, where 1 is the maximum; inactive = score below 0.9). To be noted: actives raise or lower the signal. In outline: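 H295R cells prestimulated 48 h with 10 uM forskolin, then exposed 48 h to test chemical (0.1% DMSO final). Medium 11-deoxycorticosterone extracted with MTBE, quantified by HPLC-MS/MS; bidirectional fit versus DMSO, concentrations not MTC-filtered.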

The nature of assay [15]: CEETOX_H295R_PROG_noMTC: CeeTox H295R High-throughput Steroidogenesis Assay for Progesterone (PROG), maximum tolerated concentration (MTC) filtered results only (AID 2283920; active = hit-call score of the fitted dose curve at least 0.9, where 1 is the maximum; inactive = score below 0.9). To be noted: actives raise or lower the signal. The gist of the method: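 H295R human adrenal cells were prestimulated 48 h with 10 uM forskolin, then exposed 48 h to test chemical (0.1% DMSO final). Progesterone in medium was quantified by HPLC-MS/MS; bidirectional fitting versus DMSO, concentrations not MTC-filtered.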

Assay [16] can be described thus: CCTE_Harrill_HTTr_Viability_MCF7: CCTE's 6-hour Cell Viability Assessment for the High-Throughput Transcriptomics (HTTr) Platform, in MCF-7 cells cultured in DMEM + 10% fetal bovine serum, Harrill Lab (AID 2284010; active = hit-call score of the fitted dose curve at least 0.9, where 1 is the maximum; inactive = score below 0.9). In outline:
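MCF-7 cells in DMEM + 10% FBS, 384-well, exposed 6 h to an eight-point dilution series. Membrane integrity scored by high-content imaging of propidium iodide exclusion; bidirectional fit versus DMSO.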

Assay [17] can be described thus: CCTE_Harrill_HTTr_Apoptosis_MCF7: CCTE's 6-hour Apoptosis Assessment for the High-Throughput Transcriptomics (HTTr) Platform, in MCF-7 cells cultured in DMEM + 10% fetal bovine serum, Harrill Lab (AID 2284011; active = hit-call score of the fitted dose curve at least 0.9, where 1 is the maximum; inactive = score below 0.9). The gist of the method: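 MCF-7 (DMEM + 10% FBS), 384-well; 8-pt dilution series, 6 h chemical exposure; caspase-3/7 activation via CellEvent Caspase 3/7 Green, HCI; bidirectional fit vs DMSO.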

Assay [18] concerns the target PGR (gene 5241) (UniProt P06401). The assay can be described thus: TOX21_PR_BLA_Followup_Antagonist_ratio: Tox21 HEK293 Progesterone Receptor (PR) Antagonism Beta-lactamase Follow-Up Assay, Ratio (AID 2283934). The gist of the method:
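PR-UAS-bla HEK293T cells, 3,000/well in 2% charcoal-stripped FBS, given compound plus 1nM R5020 agonist for 16 hr at 37C. Beta-lactamase FRET substrate 2 hours, ratio cleaved/uncleaved fluorescence; viability by CellTiter-Glo in same wells.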

Assay [19] in a line: TOX21_PR_BLA_Followup_Agonist_viability: Viability Assessment in the Tox21 HEK293 Progesterone Receptor (PR) Agonism Beta-lactamase Follow-Up Assay (AID 2283935).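 Also: signal loss means lower viability so actives are cytotoxic.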 The gist of the method: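 PR-UAS-bla HEK293T cells in 2% charcoal-stripped FBS medium, plated 6 hr before compound addition, exposed 16 hr at 37C. Viability read by CellTiter-Glo ATP luminescence after 30 min at room temperature, in the same wells as the beta-lactamase readout.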

A short description of assay [20]: TOX21_PR_BLA_Followup_Antagonist_viability: Viability Assessment in the Tox21 HEK293 Progesterone Receptor (PR) Antagonism Beta-lactamase Follow-Up Assay (AID 2283936).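 Also: hits lower the luminescence signal meaning cytotoxicity.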 The gist of the method:
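PR-UAS-bla HEK293T cells (3,000/well, 2% charcoal-stripped FBS) given compound plus R5020 agonist, 16 h at 37C. CellTiter-Glo added after bla read, 30 min at room temperature; luminescence loss indicates cytotoxicity.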

Assay [21] deals with PGR (gene 5241) (UniProt P06401). The assay can be described thus: TOX21_PR_LUC_Followup_Antagonist: Tox21 HEK293 Progesterone Receptor (PR) Antagonism Luciferase Follow-Up Assay (AID 2283938).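 Also: curve fitted upward as signal gain over DMSO baseline despite antagonist label.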 In outline:
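Cells are grown 5 days in charcoal-stripped-FBS assay medium, plated, left 5 h, then dosed with compound and incubated 16 h. ONE-Glo reagent is added and luminescence read after 30 min.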

The nature of assay [22]: TOX21_PR_LUC_Followup_Agonist_viability: Viability Assessment in the Tox21 HEK293 Progesterone Receptor (PR) Agonism Luciferase Follow-Up Assay (AID 2283941).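 Also: loss of signal means cytotoxicity so actives lower viability.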 In outline:
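HEK293-PR-A-luc cells, kept in 10% charcoal-stripped FBS medium, were treated with compounds for 16 h at 37C. Viability read as cellular ATP by luciferase-coupled luminescence; loss of signal indicates cytotoxicity.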

Cellular tumor antigen p53 (Homo sapiens), sequence (P04637 whole entry, looked up): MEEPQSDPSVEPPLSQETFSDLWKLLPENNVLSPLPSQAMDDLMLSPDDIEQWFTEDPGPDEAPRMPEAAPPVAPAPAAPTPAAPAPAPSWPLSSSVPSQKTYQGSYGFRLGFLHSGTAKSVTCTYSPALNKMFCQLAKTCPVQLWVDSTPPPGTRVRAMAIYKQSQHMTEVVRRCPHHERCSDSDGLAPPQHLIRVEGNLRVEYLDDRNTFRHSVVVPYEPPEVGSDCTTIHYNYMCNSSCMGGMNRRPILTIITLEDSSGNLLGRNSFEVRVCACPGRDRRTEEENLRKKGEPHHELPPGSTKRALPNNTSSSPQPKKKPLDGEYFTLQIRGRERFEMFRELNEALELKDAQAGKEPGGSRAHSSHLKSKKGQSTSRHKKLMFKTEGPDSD
PGR (gene 5241), sequence (P06401 whole entry, looked up): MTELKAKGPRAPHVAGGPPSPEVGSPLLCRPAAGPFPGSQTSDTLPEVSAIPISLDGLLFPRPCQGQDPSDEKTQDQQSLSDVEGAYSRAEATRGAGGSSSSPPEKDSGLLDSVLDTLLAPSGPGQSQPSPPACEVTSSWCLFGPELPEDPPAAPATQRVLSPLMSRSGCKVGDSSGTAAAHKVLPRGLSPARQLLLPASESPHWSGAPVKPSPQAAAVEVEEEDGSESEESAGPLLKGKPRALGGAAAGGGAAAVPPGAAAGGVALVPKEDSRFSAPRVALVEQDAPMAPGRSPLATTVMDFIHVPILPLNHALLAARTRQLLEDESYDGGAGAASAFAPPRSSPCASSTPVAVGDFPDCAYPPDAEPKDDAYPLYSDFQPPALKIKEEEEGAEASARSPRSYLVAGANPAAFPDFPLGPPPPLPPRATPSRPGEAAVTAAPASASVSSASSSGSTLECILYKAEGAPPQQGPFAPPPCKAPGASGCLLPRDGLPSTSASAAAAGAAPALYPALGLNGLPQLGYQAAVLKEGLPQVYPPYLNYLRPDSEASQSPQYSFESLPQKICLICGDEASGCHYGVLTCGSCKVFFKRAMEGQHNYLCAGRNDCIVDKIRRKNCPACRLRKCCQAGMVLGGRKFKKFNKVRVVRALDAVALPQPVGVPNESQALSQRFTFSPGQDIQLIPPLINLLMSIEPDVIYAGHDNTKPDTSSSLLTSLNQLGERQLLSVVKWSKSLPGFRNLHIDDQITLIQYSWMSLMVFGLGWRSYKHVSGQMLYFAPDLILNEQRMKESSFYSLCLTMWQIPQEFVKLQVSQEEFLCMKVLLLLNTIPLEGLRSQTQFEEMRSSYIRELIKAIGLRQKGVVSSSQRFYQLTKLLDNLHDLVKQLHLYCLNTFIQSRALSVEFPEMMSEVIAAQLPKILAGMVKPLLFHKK

On to `CCOC(=O)Cc1ccc(-c2ccccc2)cc1`, for which the molecule was classed as inactive in assay [1], in assay [2], in assay [3], in assay [4] and in assay [5].

Consider `CC(C)(C(=O)c1cccnc1)c1cccnc1`, for which the call in [1], in [2], in [3], in [4], in assay [6] and in assay [7] was inactive. For the same molecule, the molecule was called inactive in [8], in assay [14], in assay [15], in assay [16] and in assay [17]. The concentration at half-maximal activity (AC50) (usually the concentration giving half of the maximal activity seen) was 35.3 µM (active) in assay [9]; 36.9 µM (active) in assay [10]; 29.1 µM (active) in assay [11]; 1.56 µM (active) in assay [12]; 0.13 µM (active) in [13].

For `CC(=O)OC(C)=O`, the molecule was called inactive in assay [1], in assay [2], in assay [3], in assay [6] and in assay [5].

With `COCCOC(=O)C1=C(C)NC(C)=C(C(=O)OC(C)C)C1c1cccc([N+](=O)[O-])c1` (stereo unspecified), the molecule was classed as inactive in assay [1], in [2], in assay [3], in [4], in [6] and in [19]. For the same molecule, the molecule was called inactive in assay [20] and in assay [22]. Moreover, the AC50 in assay [18] is 23 µM (active); in assay [21], 26.4 µM (active).
